# Measurements from the supplement of paper PMC8728848.
# The entries come from a sample that favours the strongest signals as a whole.
# How the values were obtained:
# Experiment in all cases: glycan array binding signal (z-score within array); higher = stronger binding
# [1] = molecular target: Fuc(a1-2)[Gal(a1-3)]Gal(b1-4)[Fuc(a1-3)]GlcNAc; conditions: glycan notation: IUPAC condensed, linker removed; mutation: D325N
# How it was run: (§1)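 The Consortium for Functional Glycomics database supplied 3228 glycan arrays, of which those lacking an available protein sequence were dropped. The binding signal, a within-array Z-score, was averaged across arrays of the same protein sequence and across linkers. Negative scores can be read as non-binding.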
# [2] = molecular target: Fuc(a1-3)[Gal3S(b1-4)]Glc6S; conditions: glycan notation: IUPAC condensed, linker removed; mutation: D325N
# How it was run: as §1
# Gal(a1-2)Gal = conditions: glycan notation: IUPAC condensed, linker removed; mutation: D325N
# How it was run: as §1
# Gal(a1-3)Gal(b1-3)GlcNAc = conditions: glycan notation: IUPAC condensed, linker removed; mutation: D325N
# How it was run: as §1
# Gal(a1-3)Gal(b1-4)Glc = conditions: glycan notation: IUPAC condensed, linker removed; mutation: D325N
# How it was run: as §1
# [3] = molecular target: Gal(b1-3)[Neu5Ac(b2-6)]GalNAc; conditions: glycan notation: IUPAC condensed, linker removed; mutation: D325N
# How it was run: as §1
# [4] = molecular target: Gal(b1-4)GlcNAc(b1-3)Gal(b1-4)[Fuc(a1-3)]GlcNAc(b1-3)Gal(b1-4)[Fuc(a1-3)]GlcNAc; conditions: glycan notation: IUPAC condensed, linker removed; mutation: D325N
# How it was run: as §1
# [5] = molecular target: Gal(b1-4)GlcNAc(b1-6)Gal(b1-4)GlcNAc(b1-6)GalNAc; conditions: glycan notation: IUPAC condensed, linker removed; mutation: D325N
# How it was run: as §1
# [6] = molecular target: Gal(b1-4)GlcNAc(b1-6)GalNAc; conditions: glycan notation: IUPAC condensed, linker removed; mutation: D325N
# How it was run: as §1
# [7] = molecular target: Gal(b1-4)GlcNAc(b1-6)[Gal(b1-3)]GalNAc; conditions: glycan notation: IUPAC condensed, linker removed; mutation: D325N
# How it was run: as §1
# GlcNAc(b1-3)Gal(b1-4)Glc = conditions: glycan notation: IUPAC condensed, linker removed; mutation: D325N
# How it was run: as §1
# [8] = molecular target: GlcNAc(b1-6)Gal(b1-4)GlcNAc; conditions: glycan notation: IUPAC condensed, linker removed; mutation: D325N
# How it was run: as §1
# [9] = molecular target: Man(a1-2)Man(a1-2)Man(a1-3)Man; conditions: glycan notation: IUPAC condensed, linker removed; mutation: D325N
# How it was run: as §1
# [10] = molecular target: Man(a1-2)Man(a1-3)[Man(a1-2)Man(a1-6)]Man; conditions: glycan notation: IUPAC condensed, linker removed
# How it was run: as §1
# [11] = molecular target: Man(a1-2)Man(a1-3)[Man(a1-2)Man(a1-6)]Man(a1-6)[Man(a1-2)Man(a1-2)Man(a1-3)]Man; conditions: glycan notation: IUPAC condensed, linker removed
# How it was run: as §1
# [12] = molecular target: Man(a1-2)Man(a1-6)[Man(a1-3)]Man(a1-6)[Man(a1-2)Man(a1-2)Man(a1-3)]Man; conditions: glycan notation: IUPAC condensed, linker removed
# How it was run: as §1
# [13] = molecular target: Man(a1-3)[Man(a1-6)]Man(a1-6)[Man(a1-3)]Man; conditions: glycan notation: IUPAC condensed, linker removed; mutation: D325N
# How it was run: as §1
# [14] = molecular target: Man(a1-3)[Man(a1-6)]Man(a1-6)[Man(a1-3)]Man(b1-4)GlcNAc(b1-4)GlcNAc; conditions: glycan notation: IUPAC condensed, linker removed
# How it was run: as §1
# [15] = molecular target: Neu5Ac(a2-3)Gal(b1-3)GlcNAc; conditions: glycan notation: IUPAC condensed, linker removed
# How it was run: as §1
# [16] = molecular target: Neu5Ac(a2-3)Gal(b1-4)[Fuc(a1-3)]GlcNAc(b1-3)Gal(b1-4)GlcNAc; conditions: glycan notation: IUPAC condensed, linker removed; mutation: D325N
# How it was run: as §1
# [17] = molecular target: Neu5Ac(a2-3)GalNAc(b1-4)GlcNAc; conditions: glycan notation: IUPAC condensed, linker removed; mutation: D325N
# How it was run: as §1
# Neu5Ac(a2-6)Gal = conditions: glycan notation: IUPAC condensed, linker removed; mutation: D325N
# How it was run: as §1
# Neu5Ac(a2-6)Gal(b1-4)Glc = conditions: glycan notation: IUPAC condensed, linker removed; mutation: D325N
# How it was run: as §1
# Neu5Ac(a2-6)GalNAc = conditions: glycan notation: IUPAC condensed, linker removed; mutation: D325N
# How it was run: as §1
# [18] = molecular target: Neu5Ac(a2-8)Neu5Ac(a2-8)Neu5Ac; conditions: glycan notation: IUPAC condensed, linker removed; mutation: D325N
# How it was run: as §1
# [19] = molecular target: Fuc(a1-2)[Gal(a1-4)]Gal(b1-4)GlcNAc; conditions: glycan notation: IUPAC condensed, linker removed; mutation: E347A
# How it was run: as §1
# [20] = molecular target: Fuc(a1-3)[GalNAc(b1-4)]GlcNAc; conditions: glycan notation: IUPAC condensed, linker removed; mutation: E347A
# How it was run: as §1
# Gal(a1-3)Gal(b1-4)GlcNAc = conditions: glycan notation: IUPAC condensed, linker removed; mutation: E347A
# How it was run: as §1
# Gal(a1-3)GalNAc = conditions: glycan notation: IUPAC condensed, linker removed; mutation: E347A
# How it was run: as §1
# Gal(a1-6)Glc = conditions: glycan notation: IUPAC condensed, linker removed; mutation: E347A
# How it was run: as §1
# Gal(b1-2)Gal = conditions: glycan notation: IUPAC condensed, linker removed; mutation: E347A
# How it was run: as §1
# [21] = molecular target: Gal(b1-3)GlcNAc(b1-3)Gal(b1-4)GlcNAc; conditions: glycan notation: IUPAC condensed, linker removed; mutation: E347A
# How it was run: as §1
# [22] = molecular target: Gal(b1-3)[GlcNAc(b1-6)]GalNAc; conditions: glycan notation: IUPAC condensed, linker removed; mutation: E347A
# How it was run: as §1
# [23] = molecular target: Gal(b1-3)[Neu5Ac(a2-6)]GlcNAc(b1-6)Gal(b1-4)Glc; conditions: glycan notation: IUPAC condensed, linker removed; mutation: E347A
# How it was run: as §1
# [24] = molecular target: Gal(b1-4)GlcNAc(a1-6)Gal(b1-4)GlcNAc; conditions: glycan notation: IUPAC condensed, linker removed; mutation: E347A
# How it was run: as §1
# [25] = molecular target: Gal(b1-4)GlcNAc(b1-3)Gal(b1-4)GlcNAc; conditions: glycan notation: IUPAC condensed, linker removed; mutation: E347A
# How it was run: as §1
# [26] = molecular target: Gal(b1-4)GlcNAc(b1-3)GalNAc; conditions: glycan notation: IUPAC condensed, linker removed; mutation: E347A
# How it was run: as §1
# [27] = molecular target: Gal(b1-4)GlcNAc(b1-6)Gal(b1-4)GlcNAc; conditions: glycan notation: IUPAC condensed, linker removed; mutation: E347A
# How it was run: as §1
# GlcNAc(b1-3)Gal = conditions: glycan notation: IUPAC condensed, linker removed; mutation: E347A
# How it was run: as §1
# GlcNAc3Prop(b1-4)GlcNAc = conditions: glycan notation: IUPAC condensed, linker removed; mutation: E347A
# How it was run: as §1
# Man(a1-2)Man(a1-3)Man = conditions: glycan notation: IUPAC condensed, linker removed; mutation: E347A
# How it was run: as §1
# [28] = molecular target: Man(a1-2)Man(a1-3)[Man(a1-6)]Man(a1-6)[Man(a1-2)Man(a1-3)]Man(b1-4)GlcNAc(b1-4)GlcNAc; conditions: glycan notation: IUPAC condensed, linker removed; mutation: E347A
# How it was run: as §1
# [29] = molecular target: Man(a1-3)[Man(a1-6)]Man(a1-6)[Man(a1-2)Man(a1-3)]Man(b1-4)GlcNAc(b1-4)GlcNAc; conditions: glycan notation: IUPAC condensed, linker removed; mutation: E347A
# How it was run: as §1
# [30] = molecular target: Neu5Ac(a2-3)Gal6S(b1-4)[Fuc(a1-3)]GlcNAc; conditions: glycan notation: IUPAC condensed, linker removed; mutation: E347A
# How it was run: as §1
# [31] = molecular target: Neu5Gc(a2-3)Gal(b1-3)GlcNAc; conditions: glycan notation: IUPAC condensed, linker removed; mutation: E347A
# How it was run: as §1
binder,measurement,setting,value
Surfactant Protein D (Human); Neck + Carbohydrate Recognition Domain (NCRD) (Homo sapiens) (protein) MLLFLLSALVLLTQPLGYLEAEMKTYSHRTMPSACTLVMCSSVESGLPGRDRDGREGPRGEKGDPGLPGAAGQAGMPGQAGPVGPKGDNGSVGEPGPKGDTGPSGPPGPPGVPGPAGREGALGKQGNIGPQGKPGPKGEAGPKGEVGAPGMQGSAGARGLAGPKGERGVPGERGVPGNTGAAGSAGAMGPQGSPGARGPPGLKGDKGIPGDKGAKGESGLPDVASLRQQVEALQGQVQHLQAAFSQYKKVELFPNGQSVGEKIFKTAQFVKPFTEAQLLCTQAGGQLASPRSAAENAALQQLVVAKNEAAFLSMTDSKTEGKFTYPTGESLVYSNWAPGEPNDNGGSEDCVEIFTNGKWNDRACGEKRLVVCEF,glycan array binding signal (z-score),[1],-0.1
same,glycan array binding signal (z-score),[2],-0.117
same,glycan array binding signal (z-score),Gal(a1-2)Gal,-0.109
same,glycan array binding signal (z-score),Gal(a1-3)Gal(b1-3)GlcNAc,-0.169
same,glycan array binding signal (z-score),Gal(a1-3)Gal(b1-4)Glc,-0.123
same,glycan array binding signal (z-score),[3],-0.139
same,glycan array binding signal (z-score),[4],-0.105
same,glycan array binding signal (z-score),[5],-0.132
same,glycan array binding signal (z-score),[6],-0.138
same,glycan array binding signal (z-score),[7],-0.128
same,glycan array binding signal (z-score),GlcNAc(b1-3)Gal(b1-4)Glc,-0.118
same,glycan array binding signal (z-score),[8],-0.138
same,glycan array binding signal (z-score),[9],2.18
same,glycan array binding signal (z-score),[10]; mutation: D325N,1.77
same,glycan array binding signal (z-score),[11]; mutation: D325N,9.38
same,glycan array binding signal (z-score),[12]; mutation: D325N,8.54
same,glycan array binding signal (z-score),[13],11.2
same,glycan array binding signal (z-score),[14]; mutation: D325N,0.338
same,glycan array binding signal (z-score),[15]; mutation: D325N,-0.127
same,glycan array binding signal (z-score),[16],-0.114
same,glycan array binding signal (z-score),[17],-0.148
same,glycan array binding signal (z-score),Neu5Ac(a2-6)Gal,-0.148
same,glycan array binding signal (z-score),Neu5Ac(a2-6)Gal(b1-4)Glc,-0.153
same,glycan array binding signal (z-score),Neu5Ac(a2-6)GalNAc,-0.129
same,glycan array binding signal (z-score),[18],-0.163
Surfactant Protein D (Human); Neck + Carbohydrate Recognition Domain (NCRD) (Homo sapiens) (protein) MLLFLLSALVLLTQPLGYLEAEMKTYSHRTMPSACTLVMCSSVESGLPGRDRDGREGPRGEKGDPGLPGAAGQAGMPGQAGPVGPKGDNGSVGEPGPKGDTGPSGPPGPPGVPGPAGREGALGKQGNIGPQGKPGPKGEAGPKGEVGAPGMQGSAGARGLAGPKGERGVPGERGVPGNTGAAGSAGAMGPQGSPGARGPPGLKGDKGIPGDKGAKGESGLPDVASLRQQVEALQGQVQHLQAAFSQYKKVELFPNGQSVGEKIFKTAQFVKPFTEAQLLCTQAGGQLASPRSAAENAALQQLVVAKNEAAFLSMTDSKTEGKFTYPTGESLVYSNWAPGEPNDDGGSADCVEIFTNGKWNDRACGAKRLVVCEF,glycan array binding signal (z-score),[19],-0.321
same,glycan array binding signal (z-score),[20],-0.435
same,glycan array binding signal (z-score),Gal(a1-3)Gal(b1-4)GlcNAc,-0.244
same,glycan array binding signal (z-score),Gal(a1-3)GalNAc,-0.384
same,glycan array binding signal (z-score),Gal(a1-6)Glc,-0.408
same,glycan array binding signal (z-score),Gal(b1-2)Gal,-0.48
same,glycan array binding signal (z-score),[21],-0.211
same,glycan array binding signal (z-score),[22],-0.15
same,glycan array binding signal (z-score),[23],-0.424
same,glycan array binding signal (z-score),[24],-0.244
same,glycan array binding signal (z-score),[25],0.532
same,glycan array binding signal (z-score),[26],-0.384
same,glycan array binding signal (z-score),[27],-0.317
same,glycan array binding signal (z-score),GlcNAc(b1-3)Gal,-0.071
same,glycan array binding signal (z-score),GlcNAc3Prop(b1-4)GlcNAc,-0.18
same,glycan array binding signal (z-score),Man(a1-2)Man(a1-3)Man,1.58
same,glycan array binding signal (z-score),[10]; mutation: E347A,6.34
same,glycan array binding signal (z-score),[11]; mutation: E347A,-0.461
same,glycan array binding signal (z-score),[28],10.1
same,glycan array binding signal (z-score),[12]; mutation: E347A,5.19
same,glycan array binding signal (z-score),[29],10.2
same,glycan array binding signal (z-score),[14]; mutation: E347A,0.008
same,glycan array binding signal (z-score),[15]; mutation: E347A,-0.335
same,glycan array binding signal (z-score),[30],-0.255
same,glycan array binding signal (z-score),[31],0
